This is a sample that favours compounds with a hit; in the whole collection about 0.69% have one here.
SUMO HTRF inh: SUMOylation inhibition; P63279; HTRF SUMOylation assay, SAE1/SAE2 + UBC9, in vitro; inhibition, % at 35 µM; 290,000 tested, 0.36% active; AID 2006; in the data active means inhibition above about 50%, passing the limit was not always enough
p97 ATPase inh: human p97 ATPase inhibition; P55072; recombinant p97 ATPase, Kinase-Glo ATP luminescence, 3 h; 220,000 tested, 0.42% active; inhibition, % at 8 µM; in the data active means inhibition above about 15%
Target sequence (P55072 whole entry, looked up): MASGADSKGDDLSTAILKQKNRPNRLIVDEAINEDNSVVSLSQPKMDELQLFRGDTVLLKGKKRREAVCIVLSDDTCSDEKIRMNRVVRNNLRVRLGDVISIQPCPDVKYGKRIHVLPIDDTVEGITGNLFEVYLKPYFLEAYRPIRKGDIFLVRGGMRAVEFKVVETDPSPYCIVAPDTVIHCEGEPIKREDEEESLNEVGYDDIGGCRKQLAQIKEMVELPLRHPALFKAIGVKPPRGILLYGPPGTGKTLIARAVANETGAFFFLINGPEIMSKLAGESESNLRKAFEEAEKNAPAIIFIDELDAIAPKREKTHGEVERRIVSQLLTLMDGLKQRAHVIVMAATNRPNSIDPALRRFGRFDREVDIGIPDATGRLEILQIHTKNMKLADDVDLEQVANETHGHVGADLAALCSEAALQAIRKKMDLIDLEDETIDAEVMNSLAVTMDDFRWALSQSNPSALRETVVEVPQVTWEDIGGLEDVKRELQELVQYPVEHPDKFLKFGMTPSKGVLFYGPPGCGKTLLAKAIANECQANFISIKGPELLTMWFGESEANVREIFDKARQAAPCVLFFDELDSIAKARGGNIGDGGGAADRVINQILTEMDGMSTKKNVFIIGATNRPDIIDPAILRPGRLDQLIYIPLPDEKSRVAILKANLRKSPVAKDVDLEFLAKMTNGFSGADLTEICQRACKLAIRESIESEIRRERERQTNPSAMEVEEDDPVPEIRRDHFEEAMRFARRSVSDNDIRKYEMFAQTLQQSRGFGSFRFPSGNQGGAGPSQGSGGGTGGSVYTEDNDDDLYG
PERK inhibitor: human PERK inhibition, primary cell-based screen. CHO PERK-DD fusion, SEAP luminescence translation reporter. inhibition, % at 5.6 µM. 220,000 tested, 0.17% active;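 active means inhibition above the mean inhibition of all tested compounds plus 3 SD, set separately per screening campaign, cut at about 2.9% in these data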;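 further: PERK kinase domain activated by AP20187 dimerizer at 100 nM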
Redox H2O2 prof: compounds producing H2O2 with reducing agent – biochemical, NIH compound library profiling, artefact control for MLSCN library redox annotation, primary screen; 200,000 tested, 0.03% active; DTT-dependent redox cycling H2O2, phenol red/HRP absorbance; 100% = 100 µM peroxide control, 0% = buffer; activation, % at 10 µM; AID 878;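 active means activation of at least 50% relative to the plate's high and low controls in the primary single-dose screen; inactive means activation below 50%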;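 further: compound incubated with DTT at 0.8 mM final as the reducing agent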
p97 inh conf: human p97 ATPase inhibition, confirmation. shares compounds with p97 ATPase inh. recombinant p97 ATPase, Kinase-Glo ATP luminescence. inhibition, % at 8 µM. 760 tested, 44% active. AID 1517;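 active means percent inhibition of p97 ATPase above a set limit, the primary screen's mean plus 3 SD, cut at about 15% in these data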
Each line names hits and unclear results; the compound was inactive in the other large screens (follow-up assays come after a bar, where shown).

Cc1ccc(-n2nc(C)c3c2OC(N)=C(C#N)C3c2ccc(F)cc2)cc1 (stereo not given)	p97 ATPase inh 20 | p97 inh conf inactive
COc1cc(/C=C2\C(=O)N(c3ccccc3)N=C2C)ccc1Oc1ccc([N+](=O)[O-])cc1[N+](=O)[O-]	p97 ATPase inh 18 (no result: SUMO HTRF inh) | p97 inh conf inactive
C=CCNC(=O)/C(C#N)=C/c1ccc(OS(=O)(=O)c2ccc(C)cc2)c(OC)c1	none
N#CC1=C(N)NC(SCC(=O)c2ccc(Br)cc2)=C(C#N)C12CCCCC2	p97 ATPase inh 15 | p97 inh conf inactive
COc1ccc([N+](=O)[O-])cc1NC(=O)C1C2C=CC(C2)C1C(=O)O (stereo not given)	none (no result: p97 ATPase inh, PERK inhibitor, Redox H2O2 prof)
Fc1ccc(NC(=S)Nc2cccc3ccccc23)cc1F	none (no result: p97 ATPase inh, PERK inhibitor, Redox H2O2 prof)
O=C(O)/C=C/c1ccc(O)c(O)c1	none
COc1ccc(CCn2c(N)c(C(=O)NCc3ccco3)c3nc4ccccc4nc32)cc1OC	none
CCOC(=O)N1CCN(c2ccc(C(C)=O)cc2F)CC1C (stereo not given)	none
O=C(CCCN1C(=O)c2ccccc2C1=O)Nc1cccc(S(=O)(=O)NC2=NCCC2)c1	none
CN=C1SC(CC(=O)Nc2cccc(C(F)(F)F)c2)C(=O)N1C (stereo not given)	none
CCOC(=O)c1c(C)[nH]c(C(=O)COC(=O)CCS(=O)(=O)c2ccc(C)cc2)c1C	none (no result: Redox H2O2 prof)
O=c1[nH]c(/C(Cl)=C/c2c(F)cccc2Cl)nc2cc(Cl)ccc12	p97 ATPase inh 28 | p97 inh conf 35
COc1ccc(OCc2nnc(SCC(=O)Nc3ccccc3C#N)o2)cc1	none (no result: p97 ATPase inh, PERK inhibitor, Redox H2O2 prof)
N#C/C(=C/c1ccc(Br)o1)C(N)=O	none
O=c1cc2oc3cc(O)c(O)cc3c(-c3ccccc3O)c-2cc1O	SUMO HTRF inh 85, p97 ATPase inh 29, PERK inhibitor 3.1 (no result: Redox H2O2 prof) | p97 inh conf 36
COc1ccccc1C(=O)NCC(=O)NC(C)c1ccc(-n2ccnc2)cc1 (stereo not given)	none (no result: p97 ATPase inh, PERK inhibitor, Redox H2O2 prof)
Cc1ccc2oc(-c3cccc(NC(=O)Cc4cccs4)c3)nc2c1	none
O=C(N/N=C/c1cccs1)c1cc(-c2cccc3ccccc23)n[nH]1	p97 ATPase inh 16 | p97 inh conf 27
CCc1ccc(OC2=NS(=O)(=O)c3ccccc32)cc1	none
Cc1nn(-c2cccc(Cl)c2)c2c1C(c1cccnc1)C(C#N)=C(N)O2 (stereo not given)	p97 ATPase inh 16 | p97 inh conf inactive
COc1ccc(C(=O)NC2CCN(CC(=O)Nc3c(C)cccc3C)CC2)cc1OC	none (no result: p97 ATPase inh, PERK inhibitor, Redox H2O2 prof)
O=C(Nc1ccc(Br)c2ccccc12)c1ccc2ccccc2c1O	p97 ATPase inh 19 (no result: Redox H2O2 prof) | p97 inh conf 24
Cc1cc(C)c(S(=O)(=O)/N=C2\C=C(Nc3ccc(C(=O)O)cc3)C(=O)c3ccccc32)c(C)c1	none (no result: p97 ATPase inh, PERK inhibitor, Redox H2O2 prof)
O=c1c2ccccc2nc2c3ccccc3c(Cl)nn12	p97 ATPase inh 21.2 | p97 inh conf 24.5
O=C(Nc1ccccc1Oc1ccccc1)C1=COCCO1	none (no result: p97 ATPase inh, PERK inhibitor, Redox H2O2 prof)
CCn1nc(CC(=O)Nc2nnc(CC(=O)N3CCOCC3)s2)c2ccccc2c1=O	p97 ATPase inh 20 | p97 inh conf inactive
CCc1ccc(N2C(=O)Nc3ccc(Br)cc3C2(O)C(=O)NCCN(C)C)cc1 (stereo not given)	none (no result: p97 ATPase inh, PERK inhibitor, Redox H2O2 prof)
O=C(COC(=O)c1cc(NS(=O)(=O)c2cccs2)ccc1O)Nc1ccc(F)c(F)c1F	none
O=C(CCCN1C(=O)/C(=C/c2ccco2)SC1=S)Nc1cccc(C(=O)O)c1	SUMO HTRF inh 64, p97 ATPase inh 33 (no result: Redox H2O2 prof) | p97 inh conf inactive
O=C1NN(c2cccc(Br)c2)C(=O)/C1=C/c1cccs1	p97 ATPase inh 16.8 (no result: Redox H2O2 prof) | p97 inh conf 23.0
NS(=O)(=O)c1cccc(C(=O)NC2CCSc3ccccc32)c1 (stereo not given)	none (no result: p97 ATPase inh, PERK inhibitor, Redox H2O2 prof)
O=C(N/N=C/c1cccs1)c1cc(-c2ccc3ccccc3c2)n[nH]1	none
CC1Oc2ccccc2N(CC(=O)Nc2ccc(F)cc2)C1=O (stereo not given)	none (no result: p97 ATPase inh, PERK inhibitor, Redox H2O2 prof)
Cc1ccc(NC(=O)c2sc3nc4c(c(-c5ccco5)c3c2N)CCC4)cc1	none
C[n+]1cccc2cccc([O-])c21	p97 ATPase inh 37 (no result: Redox H2O2 prof) | p97 inh conf 20
CC(C)(C)c1ccccc1NC(=O)Cn1c(=O)cnc2ccccc21	none
CCCn1nc([N+](=O)[O-])c(C(C#N)c2nc3ccccc3o2)c(Cl)c1=O (stereo not given)	none
Cc1cc(C(=O)N/N=C/c2cc(Br)ccc2OC(=O)c2ccccc2Cl)n[nH]1	p97 ATPase inh 18 | p97 inh conf 35
COc1ccc(CNC/C=C/c2ccccc2)cc1	none (no result: p97 ATPase inh, PERK inhibitor, Redox H2O2 prof)
O=c1[nH]c(/C(Cl)=C/c2cc(Cl)ccc2O)nc2cc(Cl)ccc12	p97 ATPase inh 29 | p97 inh conf 42
CCN(CC)c1cccc(OC2=NS(=O)(=O)c3ccccc32)c1	p97 ATPase inh 19 | p97 inh conf inactive
Cc1[nH]c2ccccc2c1C(=O)CCl	p97 ATPase inh 36 | p97 inh conf 37
Cc1ccc(NS(=O)(=O)c2cccc3nsnc23)cc1C	none (no result: p97 ATPase inh, PERK inhibitor, Redox H2O2 prof)
CC1=NN(c2ccc(Cl)cc2)C(=O)C1C(c1ccccc1O)c1c(C)[nH]n(-c2ccc(Cl)cc2)c1=O (stereo not given)	p97 ATPase inh 32 | p97 inh conf inactive
S=C(Nc1ccc(Cl)cc1)Nc1cccc2cnccc12	p97 ATPase inh 18 | p97 inh conf inactive
COc1ccc(C(=O)Nc2cnn(Cc3c(F)cccc3Cl)c2)cc1OC	none (no result: Redox H2O2 prof)
Cc1cc(=O)n2[nH]c(C)c(-c3ccccc3)c2n1	none
CC1CC(=O)c2c(cc3c(-c4c(O)cc(O)c5c(O)c6c(cc45)OC(C)CC6=O)c(O)cc(O)c3c2O)O1 (stereo not given)	SUMO HTRF inh inconclusive, p97 ATPase inh 56 | p97 inh conf 49
Nc1nc(N)c2cc(Sc3ccc4ccccc4c3)ccc2n1	p97 ATPase inh 15.3 (no result: Redox H2O2 prof) | p97 inh conf 24.4
O=c1[nH]c(S)c(/C=C2\C=Nc3ccccc32)s1	p97 ATPase inh 22 (no result: Redox H2O2 prof) | p97 inh conf 16
Oc1ccc(-c2nc3ccccc3s2)c(O)c1	p97 ATPase inh 17 (no result: Redox H2O2 prof) | p97 inh conf inactive
CC(=O)N1CCC(C(=O)NC2CCCc3c2cnn3-c2cc(F)cc(F)c2)CC1 (stereo not given)	none (no result: p97 ATPase inh, PERK inhibitor, Redox H2O2 prof)
CCCCOc1ccccc1NC(=O)c1scc2c1OCCO2	p97 ATPase inh 16 | p97 inh conf 20
CN(C)S(=O)(=O)c1cccc(NC(=S)Nc2cccc3cnccc23)c1	SUMO HTRF inh 99, p97 ATPase inh 28 (no result: Redox H2O2 prof) | p97 inh conf inactive
CCOC(=O)C1=C(c2ccccc2)NC(=O)NC1c1cc(Cl)c(O)c(OC)c1 (stereo not given)	none
C[N+](C)(CC#N)C/C=C\c1ccccc1	p97 ATPase inh 17 | p97 inh conf inactive
